In PubChem BioAssay (NCI):
This is part of a sample that, as a whole, favours compounds with a hit. Of some 79,000 tested, about 15% had one in any assay. The source made the active and inactive calls. Cut-off read from the data, not from the text of the source: active = growth inhibition above about 70%; inactive = the rest.

Assays:
[1] = NCI Yeast Anticancer Drug Screen. Data for the rad52 strain (AID 147);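 note: 0% = growth of vehicle-treated control cultures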; settings: S. cerevisiae rad52 mutant growth inhibition, stronger effect = higher value
Method in brief: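 Read-out: growth inhibition versus vehicle-treated controls. Cells were a DNA repair-deficient yeast strain treated with compounds.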

[2] = NCI Yeast Anticancer Drug Screen. Data for the wt1 strain (AID 149);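 note: 0% = growth of vehicle-treated wt1 cultures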; settings: S. cerevisiae wt1 strain (SPY 50644) growth inhibition, stronger effect = higher value
Method in brief: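 Readout: yeast growth inhibition, normalised to vehicle controls, in the wt1 strain exposed to test compounds.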

[3] = NCI Yeast Anticancer Drug Screen. Data for the rad50EPP+ strain (AID 151);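 note: 0% = growth of vehicle-treated control cultures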; settings: S. cerevisiae rad50 mutant strain, stronger effect = higher value
Method in brief: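 Growth inhibition read against vehicle controls in rad50EPP+ yeast, a strain altered in DNA damage repair, after compound exposure.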

[4] = NCI Yeast Anticancer Drug Screen. Data for the mgt1 strain (AID 153); settings: S. cerevisiae mgt1 mutant growth inhibition, stronger effect = higher value
Method in brief: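 mgt1 yeast grown with test compound; read-out is growth inhibition versus vehicle-treated cultures.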

[5] = NCI Yeast Anticancer Drug Screen. Data for the rad50 strain (AID 155);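 note: 0% = growth of vehicle-only cultures of the same strain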; settings: S. cerevisiae rad50 strain growth inhibition, stronger effect = higher value
Method in brief: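 Compounds were tested on a yeast strain with an engineered DNA damage repair alteration; the reported value is growth inhibition normalised to vehicle treatment.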

[6] = NCI Yeast Anticancer Drug Screen. Data for the mec2-1 strain (AID 157); settings: S. cerevisiae mec2-1 strain, stronger effect = higher value
Method in brief: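 Yeast mec2-1 mutant treated with compound. Readout: growth inhibition vs vehicle controls.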

[7] = NCI Yeast Anticancer Drug Screen. Data for the rad14 strain (AID 159);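 note: 0% = growth of vehicle-treated control cultures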; settings: S. cerevisiae rad14 strain growth inhibition, stronger effect = higher value
Method in brief: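 Compound-treated yeast with a defined DNA-repair lesion; growth inhibition normalised to vehicle-treated cultures.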

[8] = NCI Yeast Anticancer Drug Screen. Data for the sgs1 mgt1 strain (AID 161);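 note: 0% = growth of cultures given vehicle only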; settings: S. cerevisiae sgs1 mgt1 strain, stronger effect = higher value
Method in brief: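 Genetically altered yeast, compound exposure, growth inhibition relative to vehicle.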

[9] = NCI Yeast Anticancer Drug Screen. Data for the CLN2oe strain (AID 163);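 note: 0% = growth of vehicle-only control cultures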; settings: S. cerevisiae CLN2oe strain, stronger effect = higher value
Method in brief: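 Read-out: yeast growth inhibition, expressed relative to vehicle-only controls. The strain bears an engineered cell-cycle alteration.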

[10] = NCI Yeast Anticancer Drug Screen. Data for the cln2 rad14 strain (AID 165);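 note: 0% = growth equal to vehicle treated cultures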; settings: S. cerevisiae cln2 rad14 strain, stronger effect = higher value
Method in brief: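 cln2 rad14 yeast strain; compound exposure; growth inhibition read vs vehicle controls.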

[11] = NCI Yeast Anticancer Drug Screen. Data for the wt2 strain (AID 169);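 note: 0% = growth of vehicle-treated yeast cultures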; settings: S. cerevisiae wt2 strain growth inhibition, stronger effect = higher value
Method in brief: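 Read-out: growth inhibition versus vehicle-treated control cultures after compound exposure of the yeast strain.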

[12] = NCI Yeast Anticancer Drug Screen. Data for the mlh1 strain (AID 171);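 note: 0% = growth of vehicle-treated control cultures of the same strain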; settings: S. cerevisiae mlh1 strain growth inhibition, stronger effect = higher value
Method in brief: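 Read-out: growth inhibition versus vehicle controls. Strain: engineered yeast with a defined DNA repair or cell cycle defect, compound-treated.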

[13] = NCI Yeast Anticancer Drug Screen. Data for the mlh1 rad18 strain (AID 175); settings: S. cerevisiae mlh1 rad18 strain growth inhibition, stronger effect = higher value
Method in brief: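 Yeast w/ defined DNA-repair lesions; compound exposure; growth vs vehicle controls → % inhibition.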

[14] = NCI Yeast Anticancer Drug Screen. Data for the rad18 strain (AID 177); settings: S. cerevisiae rad18 mutant growth inhibition, stronger effect = higher value
Method in brief: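 Readout: growth inhibition vs vehicle controls. Cells: genetically altered yeast strain, DNA repair defect.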

[15] = NCI Yeast Anticancer Drug Screen. Data for the bub3 strain (AID 167); settings: S. cerevisiae bub3 mutant strain, stronger effect = higher value
Method in brief: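 Growth of a checkpoint-deficient yeast mutant is measured after compound exposure. Values represent inhibition relative to vehicle.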

[16] = NCI Yeast Anticancer Drug Screen. Data for the sgs1 strain (AID 173);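 note: 0% = growth of vehicle-only control cultures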; settings: S. cerevisiae sgs1 mutant, stronger effect = higher value
Method in brief: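 Read-out: yeast growth inhibition relative to vehicle controls, following compound exposure of a strain with a defined DNA repair/cell cycle alteration.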

[17] = at 5.0 µM (retest, dose inferred, filed as 0.5)
[18] = at 50.0 µM (retest, dose inferred, filed as 5.0)

Measured: growth inhibition

Cc1nc2ccc(N=NN(C)C)cc2[nH]1
active: [1]; at 33.0 µM 72% | [1]; at 100.0 µM 97% | [2]; at 100.0 µM 98% | [3]; at 100.0 µM 98% | [4]; at 33.0 µM 99% | [4]; at 100.0 µM 99% | [5]; at 33.0 µM 83% | [5]; [18] 97% | [5]; at 50.0 µM 84% | [5]; at 100.0 µM 98% | [6]; at 33.0 µM 98% | [6]; [18] 98% | [6]; at 50.0 µM 91.3% | [6]; at 100.0 µM 98% | [7]; at 100.0 µM 97% | [8]; at 50.0 µM 88.8% | [9]; at 33.0 µM 96% | [9]; at 100.0 µM 96% | [10]; at 50.0 µM 87.5% | [11]; at 33.0 µM 98% | [11]; at 100.0 µM 98% | [12]; at 33.0 µM 99% | [12]; at 100.0 µM 99% | [13]; [18] 98% | [13]; at 50.0 µM 89% | [14]; at 33.0 µM 77% | [14]; at 100.0 µM 98%
inactive: [1]; at 1.2 µM 11% | [1]; at 3.7 µM 8% | [1]; at 11.0 µM 3% | [2]; at 1.2 µM 13% | [2]; at 3.7 µM 6% | [2]; at 11.0 µM 7% | [2]; at 33.0 µM 25% | [3]; at 1.2 µM 13% | [3]; at 3.7 µM 14% | [3]; at 11.0 µM 8% | [3]; at 33.0 µM 51% | [4]; at 1.2 µM 2% | [4]; at 3.7 µM 3% | [4]; at 11.0 µM 15% | [5]; at 1.2 µM 22% | [5]; at 3.7 µM 16% | [5]; [17] -3% | [5]; at 11.0 µM 15% | [6]; at 1.2 µM 15% | [6]; at 3.7 µM 21% | [6]; [17] -9% | [6]; at 11.0 µM 20% | [7]; at 1.2 µM 4% | [7]; at 3.7 µM 4% | [7]; at 11.0 µM 12% | [7]; at 33.0 µM 15% | [8]; [17] -6% | [8]; [18] 7% | [9]; at 1.2 µM 8% | [9]; at 3.7 µM 1% | [9]; at 11.0 µM 30% | [10]; [17] 8% | [10]; [18] 35% | [11]; at 1.2 µM -15% | [11]; at 3.7 µM 4% | [11]; at 11.0 µM 6% | [12]; at 1.2 µM 2% | [12]; at 3.7 µM 3% | [12]; at 11.0 µM 15% | [13]; [17] -7% | [14]; at 1.2 µM 18% | [14]; at 3.7 µM 23% | [14]; at 11.0 µM 26%

CCOC(=O)CC1(C(=O)OCC)c2[nH]c3ccccc3c2CCN1Cc1ccccc1 (stereo unspecified)
active: [5]; at 50.0 µM 70.9% | [10]; at 50.0 µM 74%
inactive: [1]; at 1.2 µM -1% | [1]; at 3.7 µM 0% | [1]; at 11.0 µM 1% | [1]; at 33.0 µM 7% | [1]; at 100.0 µM 45% | [2]; at 1.2 µM -3% | [2]; at 3.7 µM -2% | [2]; at 11.0 µM -1% | [2]; at 33.0 µM -5% | [2]; at 100.0 µM 42% | [3]; at 1.2 µM -7% | [3]; at 3.7 µM -7% | [3]; at 11.0 µM -11% | [3]; at 33.0 µM -9% | [3]; at 100.0 µM 0% | [4]; at 1.2 µM -2% | [4]; at 3.7 µM -1% | [4]; at 11.0 µM 1% | [4]; at 33.0 µM 3% | [4]; at 100.0 µM 50% | [5]; at 1.2 µM -2% | [5]; at 3.7 µM -2% | [5]; [17] 50% | [5]; at 11.0 µM 5% | [5]; at 33.0 µM 5% | [5]; [18] 50% | [5]; at 100.0 µM 38% | [6]; at 1.2 µM -3% | [6]; at 3.7 µM -4% | [6]; [17] 13% | [6]; at 11.0 µM -5% | [6]; at 33.0 µM -2% | [6]; [18] 13% | [6]; at 50.0 µM 61.2% | [6]; at 100.0 µM 50% | [7]; at 1.2 µM 1% | [7]; at 3.7 µM 1% | [7]; at 11.0 µM 1% | [7]; at 33.0 µM 3% | [7]; at 100.0 µM 33% | [8]; [17] 43% | [8]; [18] 43% | [8]; at 50.0 µM 62% | [10]; [17] -4% | [10]; [18] -4% | [15]; at 1.2 µM -3% | [15]; at 3.7 µM -7% | [15]; [17] 6% | [15]; at 11.0 µM 8% | [15]; at 33.0 µM 26% | [15]; [18] 6% | [15]; at 50.0 µM 55.1% | [15]; at 100.0 µM 37% | [11]; at 1.2 µM -1% | [11]; at 3.7 µM 0% | [11]; at 11.0 µM 0% | [11]; at 33.0 µM 2% | [11]; at 100.0 µM 45% | [12]; at 1.2 µM -4% | [12]; at 3.7 µM -3% | [12]; at 11.0 µM -2% | [12]; at 33.0 µM 11% | [12]; at 100.0 µM 45% | [16]; at 1.2 µM -4% | [16]; at 3.7 µM -7% | [16]; at 11.0 µM -5% | [16]; at 33.0 µM 0% | [16]; at 100.0 µM 40% | [13]; [17] 31% | [13]; [18] 31% | [13]; at 50.0 µM 65.2% | [14]; at 1.2 µM -3% | [14]; at 3.7 µM -15% | [14]; at 11.0 µM 8% | [14]; at 33.0 µM 3% | [14]; at 100.0 µM 35%

O=[N+]([O-])c1cc(F)c(F)cc1Sc1cc(F)c(F)cc1[N+](=O)[O-]
inactive: [1]; at 1.2 µM 6% | [1]; at 3.7 µM 37% | [2]; at 1.2 µM -4% | [2]; at 3.7 µM 8% | [3]; at 1.2 µM 30% | [3]; at 3.7 µM 68% | [4]; at 1.2 µM -4% | [4]; at 3.7 µM 3% | [5]; at 1.2 µM 6% | [5]; at 3.7 µM 27% | [5]; [17] 66% | [6]; at 1.2 µM -2% | [6]; at 3.7 µM 14% | [6]; [17] -2% | [7]; at 1.2 µM 1% | [7]; at 3.7 µM 17% | [8]; [17] 64% | [9]; at 1.2 µM -2% | [9]; at 3.7 µM 1% | [10]; [17] 27% | [15]; at 1.2 µM -3% | [15]; at 3.7 µM 5% | [15]; [17] 49% | [12]; at 1.2 µM 0% | [12]; at 3.7 µM 7% | [16]; at 1.2 µM 6% | [16]; at 3.7 µM 32% | [14]; at 1.2 µM 38% | [14]; at 3.7 µM 69%
active: [1]; at 11.0 µM 92% | [1]; at 33.0 µM 98% | [1]; at 100.0 µM 97% | [2]; at 11.0 µM 85% | [2]; at 33.0 µM 98% | [2]; at 100.0 µM 98% | [3]; at 11.0 µM 96% | [3]; at 33.0 µM 98% | [3]; at 100.0 µM 98% | [4]; at 11.0 µM 80% | [4]; at 33.0 µM 99% | [4]; at 100.0 µM 96% | [5]; at 11.0 µM 91% | [5]; at 33.0 µM 98% | [5]; [18] 98% | [5]; at 50.0 µM 98.4% | [5]; at 100.0 µM 97% | [6]; at 11.0 µM 83% | [6]; at 33.0 µM 99% | [6]; [18] 98% | [6]; at 50.0 µM 98.5% | [6]; at 100.0 µM 98% | [7]; at 11.0 µM 83% | [7]; at 33.0 µM 98% | [7]; at 100.0 µM 97% | [8]; [18] 98% | [8]; at 50.0 µM 98.3% | [9]; at 11.0 µM 75% | [9]; at 33.0 µM 99% | [9]; at 100.0 µM 95% | [10]; [18] 97% | [10]; at 50.0 µM 96.8% | [15]; at 11.0 µM 76% | [15]; at 33.0 µM 98% | [15]; [18] 97% | [15]; at 50.0 µM 98.5% | [15]; at 100.0 µM 98% | [12]; at 11.0 µM 90% | [12]; at 33.0 µM 99% | [12]; at 100.0 µM 97% | [16]; at 11.0 µM 92% | [16]; at 33.0 µM 99% | [16]; at 100.0 µM 97% | [13]; [17] 82% | [13]; [18] 97% | [13]; at 50.0 µM 98.6% | [14]; at 11.0 µM 94% | [14]; at 33.0 µM 98% | [14]; at 100.0 µM 97%
